Active and inactive are the calls of the source. Rule for the calls: active = hit-call score of the fitted dose curve at least 0.9, where 1 is the maximum; inactive = score below 0.9.
Experiments:
Settings in all cases: mRNA level, 48 h; actives raise or lower the signal
[1] = read-out: Interleukin 6 Receptor (IL6R), IL6R (gene 3570); experiment: LTEA_HepaRG_IL6R: Life Technologies and Expression Analysis (LTEA) Assay for Interleukin 6 Receptor (IL6R) using HepaRG (AID 2283510);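 for AC50: TaqMan qRT-PCR signal normalized to ACTB GAPDH and POLR2A housekeeping genes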
Method in brief: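 Cells were thawed, plated and cultured 48 h, then medium was changed to serum-free induction medium. Chemicals were added in duplicate (100 uM top, half-log steps, 0.5% DMSO) for 48 h. Lysates were analyzed by qRT-PCR for IL6R expression.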

[2] = read-out: Potassium channel subfamily K member 1 (KCNK1), KCNK1 (gene 3775); experiment: LTEA_HepaRG_KCNK1: Life Technologies and Expression Analysis (LTEA) Assay for Potassium channel subfamily K member 1 (KCNK1) using HepaRG (AID 2283511)
Method in brief: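 HepaRG, 48 h exposure, 8-pt half-log series top 100 uM, 0.5% DMSO vehicle, duplicates. Readout: KCNK1 transcript by qRT-PCR (Fluidigm array), housekeeping-normalized; bidirectional curve fit relative to DMSO baseline.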

[3] = read-out: Keratin 19 (KRT19), KRT19 (gene 3880); experiment: LTEA_HepaRG_KRT19: Life Technologies and Expression Analysis (LTEA) Assay for Keratin 19 (KRT19) using HepaRG (AID 2283512)
Method in brief: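 Differentiated human HepaRG cells, plated 48 h, were exposed in duplicate for 48 h in serum-free induction medium to eight half-log concentrations up to 100 uM in 0.5% DMSO. KRT19 mRNA was quantified by qRT-PCR, normalized to ACTB, GAPDH and POLR2A, and fitted bidirectionally versus DMSO.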

[4] = read-out: JUN Transcription Factor, JUN (gene 3725); experiment: LTEA_HepaRG_JUN: Life Technologies and Expression Analysis (LTEA) Assay for JUN Transcription Factor using HepaRG (AID 2283513)
Method in brief: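 Read-out is JUN transcript level by TaqMan qRT-PCR, normalized to ACTB, GAPDH and POLR2A, after 48 h chemical treatment of HepaRG cells. Concentration-response spanned eight half-log points up to 100 uM in 0.5% DMSO.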

[5] = read-out: Lipase C (LIPC), LIPC (gene 3990); experiment: LTEA_HepaRG_LIPC: Life Technologies and Expression Analysis (LTEA) Assay for Lipase C (LIPC) using HepaRG (AID 2283514)
Method in brief: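 HepaRG, 48 h exposure, 8-pt half-log series from 100 uM in 0.5% DMSO, duplicates. Readout: LIPC mRNA by Fluidigm qRT-PCR, housekeeping-normalized (ACTB/GAPDH/POLR2A). Gain or loss fitted bidirectionally against DMSO baseline.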

[6] = read-out: Lipoprotein lipase (LPL), LPL (gene 4023); experiment: LTEA_HepaRG_LPL: Life Technologies and Expression Analysis (LTEA) Assay for Lipoprotein lipase (LPL) using HepaRG (AID 2283515)
Method in brief: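 HepaRG, 48 h exposure, 8-pt half-log dilutions from 100 uM, 0.5% DMSO vehicle, duplicates; qRT-PCR (Fluidigm array) of LPL mRNA vs housekeeping genes; bidirectional curve fit relative to DMSO baseline.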

[7] = read-out: MicroRNA 122 (MIR122), gene 406906; experiment: LTEA_HepaRG_MIR122: Life Technologies and Expression Analysis (LTEA) Assay for MicroRNA 122 (MIR122) using HepaRG (AID 2283516); note: the transcript read is the microRNA miR-122
Method in brief: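 Human liver HepaRG cultures receive test chemicals for 48 h at eight half-log concentrations from 100 uM. Expression is quantified by qRT-PCR with ACTB/GAPDH/POLR2A normalization and fitted bidirectionally against 0.5% DMSO.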

[8] = read-out: matrix metalloproteinase-10 (MMP10), MMP10 (gene 4319); experiment: LTEA_HepaRG_MMP10: Life Technologies and Expression Analysis (LTEA) Assay for matrix metalloproteinase-10 (MMP10) using HepaRG (AID 2283517)
Method in brief: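 Transcript levels come from Fluidigm qRT-PCR normalized to three housekeeping genes, with curves fitted bidirectionally against 0.5% DMSO. Human HepaRG cells were dosed for 48 hours at concentrations up to 100 uM.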

MYC, MYC (gene 4609) = experiment: LTEA_HepaRG_MYC: Life Technologies and Expression Analysis (LTEA) Assay for MYC using HepaRG (AID 2283518)
Method in brief: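 Differentiated human HepaRG cells, plated 48 h then switched to serum-free induction medium, were exposed in duplicate for 48 h to 8-point half-log series up to 100 uM in 0.5% DMSO. MYC mRNA measured by qRT-PCR, normalized to ACTB/GAPDH/POLR2A.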

[9] = read-out: matrix metalloproteinase-3 (MMP3), MMP3 (gene 4314); experiment: LTEA_HepaRG_MMP3: Life Technologies and Expression Analysis (LTEA) Assay for matrix metalloproteinase-3 (MMP3) using HepaRG (AID 2283519)
Method in brief: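 qRT-PCR read-out of MMP3 mRNA (normalised to three housekeeping genes) in HepaRG liver cells after 48 h chemical exposure; 8-point half-log series, top 100 uM, 0.5% DMSO vehicle. Bidirectional curve fitting against DMSO baseline.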

## CC1(C)C(C(=O)OC(C#N)c2cccc(Oc3ccccc3)c2)C1(C)C (stereo not given)
[1]
  outcome: inactive
[2]
  outcome: inactive
[3]
  outcome: inactive
[4]
  outcome: inactive
[5]
  outcome: inactive
[6]
  outcome: inactive
[7]
  outcome: inactive
[8]
  outcome: inactive
MYC, MYC (gene 4609)
  outcome: inactive
[9]
  outcome: inactive

## CC1(C)CON(Cc2ccccc2Cl)C1=O
[1]
  outcome: inactive
[2]
  outcome: inactive
[3]
  outcome: inactive
[4]
  outcome: inactive
[5]
  outcome: inactive
[6]
  outcome: inactive
[7]
  outcome: inactive
[8]
  outcome: inactive
MYC, MYC (gene 4609)
  outcome: inactive
[9]
  outcome: inactive

## Clc1cccc(C(Cl)(Cl)Cl)n1
[1]
  outcome: inactive
[2]
  outcome: inactive
[3]
  outcome: inactive
[4]
  outcome: inactive
[5]
  outcome: inactive
[6]
  outcome: inactive
[7]
  outcome: inactive
[8]
  outcome: inactive
MYC, MYC (gene 4609)
  outcome: inactive
[9]
  outcome: inactive

## CSC(=O)c1c(C(F)F)nc(C(F)(F)F)c(C(=O)SC)c1CC(C)C
[1]
  outcome: inactive
[2]
  outcome: inactive
[3]
  outcome: inactive
[4]
  outcome: inactive
[5]
  AC50: 91.9 µM (active)
[6]
  outcome: inactive
[7]
  AC50: 49.8 µM (active)
[8]
  outcome: inactive
MYC, MYC (gene 4609)
  outcome: inactive
[9]
  outcome: inactive

## CCNP(=S)(OC)O/C(C)=C/C(=O)OC(C)C (stereo not given)
[1]
  outcome: inactive
[2]
  outcome: inactive
[3]
  AC50: 50 µM (active)
[4]
  outcome: inactive
[5]
  outcome: inactive
[6]
  AC50: 50 µM (active)
[7]
  outcome: inactive
[8]
  outcome: inactive
MYC, MYC (gene 4609)
  outcome: inactive
[9]
  AC50: 50 µM (active)

## COc1cc(Cl)c(OC)cc1Cl
[1]
  outcome: inactive
[2]
  outcome: inactive
[3]
  outcome: inactive
[4]
  outcome: inactive
[5]
  outcome: inactive
[6]
  outcome: inactive
[7]
  outcome: inactive
[8]
  outcome: inactive
MYC, MYC (gene 4609)
  outcome: inactive
[9]
  outcome: inactive

## CCCC(=NOCC)C1=C(O)CC(CC(C)SCC)CC1=O (stereo not given)
[1]
  outcome: inactive
[2]
  outcome: inactive
[3]
  outcome: inactive
[4]
  outcome: inactive
[5]
  outcome: inactive
[6]
  outcome: inactive
[7]
  outcome: inactive
[8]
  outcome: inactive
MYC, MYC (gene 4609)
  outcome: inactive
[9]
  outcome: inactive

## CCOP(=S)(OCC)Oc1nc(Cl)n(C(C)C)n1
[1]
  AC50: 12.2 µM (active)
[2]
  outcome: inactive
[3]
  outcome: inactive
[4]
  outcome: inactive
[5]
  outcome: inactive
[6]
  AC50: 64.7 µM (active)
[7]
  outcome: inactive
[8]
  outcome: inactive
MYC, MYC (gene 4609)
  outcome: inactive
[9]
  outcome: inactive

## COc1cc(OC)nc(NC(=O)NS(=O)(=O)c2ncccc2OCC(F)(F)F)n1
[1]
  outcome: inactive
[2]
  outcome: inactive
[3]
  outcome: inactive
[4]
  outcome: inactive
[5]
  outcome: inactive
[6]
  outcome: inactive
[7]
  outcome: inactive
[8]
  outcome: inactive
MYC, MYC (gene 4609)
  outcome: inactive
[9]
  outcome: inactive

## CC(C)=CC1C(C(=O)OCc2coc(Cc3ccccc3)c2)C1(C)C (stereo not given)
[1]
  outcome: inactive
[2]
  outcome: inactive
[3]
  outcome: inactive
[4]
  outcome: inactive
[5]
  outcome: inactive
[6]
  outcome: inactive
[7]
  outcome: inactive
[8]
  outcome: inactive
MYC, MYC (gene 4609)
  outcome: inactive
[9]
  outcome: inactive

## CCOc1nc(C(Cl)(Cl)Cl)ns1
[1]
  AC50: 0.987 µM (active)
[2]
  AC50: 1.22 µM (active)
[3]
  outcome: inactive
[4]
  AC50: 1.89 µM (active)
[5]
  AC50: 0.944 µM (active)
[6]
  AC50: 1.06 µM (active)
[7]
  AC50: 0.682 µM (active)
[8]
  outcome: inactive
MYC, MYC (gene 4609)
  AC50: 1.03 µM (active)
[9]
  AC50: 2.93 µM (active)

## Cc1cc(C)nc(Nc2ccccc2)n1
[1]
  outcome: inactive
[2]
  outcome: inactive
[3]
  AC50: 18.7 µM (active)
[4]
  outcome: inactive
[5]
  outcome: inactive
[6]
  outcome: inactive
[7]
  outcome: inactive
[8]
  outcome: inactive
MYC, MYC (gene 4609)
  outcome: inactive
[9]
  outcome: inactive

## CCCCC(C#N)(Cn1cncn1)c1ccc(Cl)cc1 (stereo not given)
[1]
  outcome: inactive
[2]
  outcome: inactive
[3]
  outcome: inactive
[4]
  outcome: inactive
[5]
  outcome: inactive
[6]
  outcome: inactive
[7]
  outcome: inactive
[8]
  outcome: inactive
MYC, MYC (gene 4609)
  outcome: inactive
[9]
  AC50: 73.1 µM (active)

## CC(C)Oc1cccc(NC(=O)c2ccccc2C(F)(F)F)c1
[1]
  outcome: inactive
[2]
  outcome: inactive
[3]
  AC50: 34.1 µM (active)
[4]
  outcome: inactive
[5]
  outcome: inactive
[6]
  outcome: inactive
[7]
  outcome: inactive
[8]
  outcome: inactive
MYC, MYC (gene 4609)
  outcome: inactive
[9]
  outcome: inactive

## CC(C)N1C(=O)c2ccccc2NS1(=O)=O
[1]
  outcome: inactive
[2]
  outcome: inactive
[3]
  outcome: inactive
[4]
  outcome: inactive
[5]
  outcome: inactive
[6]
  outcome: inactive
[7]
  outcome: inactive
[8]
  outcome: inactive
MYC, MYC (gene 4609)
  outcome: inactive
[9]
  outcome: inactive

## N#CN=C1SCCN1Cc1ccc(Cl)nc1
[1]
  outcome: inactive
[2]
  outcome: inactive
[3]
  outcome: inactive
[4]
  outcome: inactive
[5]
  outcome: inactive
[6]
  outcome: inactive
[7]
  outcome: inactive
[8]
  outcome: inactive
MYC, MYC (gene 4609)
  outcome: inactive
[9]
  outcome: inactive

## CC1(C)C(C=C(Cl)Cl)C1C(=O)OC(C#N)c1cccc(Oc2ccccc2)c1 (stereo not given)
[1]
  outcome: inactive
[2]
  outcome: inactive
[3]
  outcome: inactive
[4]
  outcome: inactive
[5]
  outcome: inactive
[6]
  outcome: inactive
[7]
  outcome: inactive
[8]
  outcome: inactive
MYC, MYC (gene 4609)
  outcome: inactive
[9]
  outcome: inactive

## COC(=O)c1c(C(F)F)nc(C(F)(F)F)c(C2=NCCS2)c1CC(C)C
[1]
  AC50: 12.2 µM (active)
[2]
  outcome: inactive
[3]
  outcome: inactive
[4]
  outcome: inactive
[5]
  outcome: inactive
[6]
  outcome: inactive
[7]
  outcome: inactive
[8]
  outcome: inactive
MYC, MYC (gene 4609)
  outcome: inactive
[9]
  outcome: inactive

## CCOc1cc(C(C)(C)C)ccc1C1COC(c2c(F)cccc2F)=N1 (stereo not given)
[1]
  outcome: inactive
[2]
  outcome: inactive
[3]
  AC50: 4.11 µM (active)
[4]
  outcome: inactive
[5]
  AC50: 33 µM (active)
[6]
  AC50: 52.9 µM (active)
[7]
  outcome: inactive
[8]
  outcome: inactive
MYC, MYC (gene 4609)
  AC50: 33 µM (active)
[9]
  outcome: inactive

## O=C(Nc1ccccc1-c1ccc(Cl)cc1)c1cccnc1Cl
[1]
  outcome: inactive
[2]
  outcome: inactive
[3]
  outcome: inactive
[4]
  outcome: inactive
[5]
  outcome: inactive
[6]
  outcome: inactive
[7]
  outcome: inactive
[8]
  outcome: inactive
MYC, MYC (gene 4609)
  outcome: inactive
[9]
  outcome: inactive

Source: PubChem BioAssay (EPA / NIEHS)
